Assay [1] concerns the target T1, Aspartate--tRNA(Asp/Asn) ligase (Mycobacterium tuberculosis (strain ATCC 25618 / H37Rv)) (UniProt P9WFW3). Also: in the data most compounds retested in dose-response had high values.
T1 sequence (whole entry): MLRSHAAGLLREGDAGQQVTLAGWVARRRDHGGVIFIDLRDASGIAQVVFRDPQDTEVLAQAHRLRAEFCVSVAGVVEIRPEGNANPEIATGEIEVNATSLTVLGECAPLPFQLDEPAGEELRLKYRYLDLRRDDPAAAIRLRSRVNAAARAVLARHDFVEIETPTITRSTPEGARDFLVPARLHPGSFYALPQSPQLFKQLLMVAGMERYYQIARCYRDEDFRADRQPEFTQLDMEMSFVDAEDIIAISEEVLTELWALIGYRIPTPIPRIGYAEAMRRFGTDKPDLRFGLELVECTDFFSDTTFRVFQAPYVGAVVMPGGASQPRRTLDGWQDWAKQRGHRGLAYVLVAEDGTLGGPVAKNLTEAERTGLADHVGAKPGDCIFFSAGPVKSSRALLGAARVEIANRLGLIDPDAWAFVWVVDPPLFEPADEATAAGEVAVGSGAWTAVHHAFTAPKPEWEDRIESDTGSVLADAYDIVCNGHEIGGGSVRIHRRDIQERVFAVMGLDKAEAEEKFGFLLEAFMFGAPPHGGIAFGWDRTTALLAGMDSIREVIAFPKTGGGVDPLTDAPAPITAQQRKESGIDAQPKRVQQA
As to the kind of experiment: Assay for Asp RNA synthetase-1 from Mycobacterium tuberculosis. The class given is functional. Details: scale not given: direction of the effect not stated beside the values. To be noted: 30 µM.

Assay [2] deals with Shiga toxin 2 (Escherichia coli O157:H7) (UniProt P09385+P09386). As to the kind of experiment: E. coli 0.157:H7 Shiga Toxin SOP - stx2 screening assay. Details: scale not given: direction of the effect not stated beside the values. In kind it is functional. The note with it: 30 µM.

In the case of `COCCO[C@H]1CCN(C(=O)c2cc(C)on2)[C@H]1Cc1ccccc1`, the Percent Effect in assay [1] was -1.39%; in assay [2], -1.24%.
Turning to `O=C(NCCOc1ccc2c(c1)OCO2)N1CCC1`, the results for the Percent Effect in assay [1] and in assay [2] were 0.81% and -21.5%, respectively.
The like results for `Nc1nc(C2CCN(C(=O)c3cscn3)CC2)cs1` were, in that order, 2.54% and -10.9%.
Turning to `CCS(=O)(=O)N1CCC2(CC(=O)N(c3cccc(C)c3)C2)C1` (stereo not given), the Percent Effect in assay [1] was 2.82%; in assay [2], -11.5%.
For the compound `CNC(=O)c1cc2c(nc1N(C)C)CCN(S(=O)(=O)C1CC1)CC2`, the Percent Effect in assay [1] is 0.364%; in assay [2], -4.82%.
As to `Cn1cc(-c2nnn3c2COC(CNCc2nccs2)C3)cn1` (stereo not given), the Percent Effect in assay [1] is -4.41%; in assay [2], -39.2%.
Consider `COc1cccc(CNc2c(C)cnc3c2c(=O)n(C)c(=O)n3C)c1`, for which the Percent Effect in assay [1] was -3.02%; in assay [2] it was -31.1%.
Take `CC(=O)N1CCCC1c1nccc(C)n1` (stereo not given): the Percent Effect in assay [1] was determined as 0.191%; in assay [2], 0.898%.
As to `CC(=O)NCCNC(=O)c1cnc(-c2ccccc2)nc1`, the Percent Effect in assay [1] is 4.64%; in assay [2], -11.3%.
`CC(C)N1CCOCC2(CN(Cc3nccs3)CCO2)C1` (stereo not given): the values for the Percent Effect in assay [1] and in assay [2] were 2.14% and -11.3%, respectively.
As for `CN(CCN1CCCCC1)C(=O)c1cc(CN2CCOCC2)on1`, the figures for the Percent Effect in assay [1] and in assay [2] were 5.72% and -1.02%, respectively.
On the same counts, the results for `CNC(=O)C1CCN(C(=O)c2cccn2Cc2cccs2)CC1` are 0.91% and 11.1%.
With `Cn1cc(CN2CCCN(C(=O)c3ccc4c(c3)COC4)CC2)cn1`, the Percent Effect in assay [1] was -0.281%; in assay [2], 30.1%.
Regarding `CC(NC(=O)CNCCn1cccn1)c1ccc2c(c1)CCCC2` (stereo not given), the Percent Effect in assay [1] was -4.86%; in assay [2] it was -9.4%.
Consider `Cc1nc(CN2CCOC(CNc3cccnn3)C2)cs1` (stereo not given), for which the values for the Percent Effect in assay [1] and in assay [2] were -1.08% and -2.07%, respectively.
For the compound `Cc1ccc(NC2CCN(C(=O)Cc3ccc(C#N)cc3)CC2)nn1`, the Percent Effect in assay [1] was 4.2%; in assay [2], -11.6%.
As for `CC1CCCN(Cc2c(C3CCOCC3)[nH]c3ncccc23)C1` (stereo not given), the results for the Percent Effect in assay [1] and in assay [2] were 3.59% and 12.7%, respectively.
The like results for `COCCN(C)CCN1CC2(CCN(C(=O)C3CCOC3)CC2)OC1=O` (stereo not given) were, in that order, -1.75% and -24.2%.
`COc1ccc(CN2CCn3cc(Cn4cccn4)nc3C2)cc1`: the values for the Percent Effect in assay [1] and in assay [2] were 6.63% and -37.1%, respectively.
On to `CCN(CC)CCNc1ncc(-c2cc(C)no2)c(-c2ccoc2C)n1`, for which the Percent Effect in assay [1] was found to be 2.28%; in assay [2], 7.04%.
With `O=C(Cc1ccc2c(c1)OCO2)N1CCN(c2cnccn2)CC1`, the Percent Effect in assay [1] was -3.06%; in assay [2] it was 19%.
Turning to `CC(C)c1cc(N2CCC(CCC(=O)NC3CC3)CC2)n2nccc2n1`, the Percent Effect was 0.32% in assay [1] and -4.79% in assay [2].
The like results for `CC(C(=O)N1CCCN(c2ncccc2C#N)CC1)n1cccn1` (stereo not given) were, in that order, -4.27% and 31.7%.
For the compound `CCN(C)c1ncnc2c1CCN(C(=O)N1CCCC1)CC2`, the values for the Percent Effect in assay [1] and in assay [2] were 9% and -30.9%, respectively.
Regarding `Cc1cc(C[C@@H]2COC[C@@H]2NC(=O)Cn2c(=O)oc3ccccc32)on1`, the Percent Effect is -0.0288% in assay [1] and -25.4% in assay [2].
For `c1ccc(-c2ncc(CNC3CCc4ncnn4C3)cn2)cc1` (stereo not given), the results for the Percent Effect in assay [1] and in assay [2] were -0.626% and 13.4%, respectively.
As for `Cc1nnc(N2C[C@@H](OCCCn3cccn3)[C@H]3OCCC[C@H]32)s1`, the Percent Effect in assay [1] is -3.42%; in assay [2], -13.8%.
Turning to `Cc1csc(CN2CC[C@H]3C[C@H](c4nnc(C)[nH]4)O[C@@H]3C2)n1`, the Percent Effect in assay [1] is 1.94%; in assay [2], 0.515%.
`Cc1nccc(CN2CCC(c3nnsc3S(C)(=O)=O)CC2)n1`: the Percent Effect in assay [1] was -0.313%; in assay [2], 5.72%.
Take `CS(=O)(=O)N1CCc2nc(NC(=O)Nc3c(F)cccc3F)sc2C1`: the Percent Effect in assay [1] was -4.11%; in assay [2] it was 4.52%.
Take `Cc1cccc(-c2nc(CN(Cc3cccs3)CC3CCCO3)no2)c1` (stereo not given): the Percent Effect was -0.626% in assay [1] and -5.45% in assay [2].
On the same counts, the results for `COCCN1CCC2(CCCN(C(=O)c3cnoc3C)C2)C1=O` (stereo not given) are 0.137% and -23%.
For the compound `CNc1nc(C2CCCN2C(C)=O)nc2c1CCN(CC1CC1)C2` (stereo not given), the figures for the Percent Effect in assay [1] and in assay [2] were 1.43% and -7.13%, respectively.
For the compound `CCNC(=O)N1CCN(Cc2nc3ccccc3[nH]2)[C@@H]2CS(=O)(=O)C[C@@H]21`, the Percent Effect in assay [1] was 2.89%; in assay [2], -6.12%.
In the case of `COCCN1CCc2cc(C(=O)N(C)C)c(NC(C)C)nc2CC1`, the values for the Percent Effect in assay [1] and in assay [2] were -1.31% and -20%, respectively.
Regarding `CCn1c(C)cc(C(=O)N2CCCC(n3nc(C)nc3C)C2)c1C` (stereo not given), the Percent Effect is -4.26% in assay [1] and 16% in assay [2].
On the same counts, the results for `CCOC1COC2(CCN(Cc3ccc4c(c3)OCO4)CC2)C1` (stereo not given) are -3.53% and -2.45%.
Turning to `COc1cc(C(=O)Nc2nc(C)no2)ccc1C`, the figures for the Percent Effect in assay [1] and in assay [2] were -0.143% and -2.1%, respectively.
As for `COc1ccccc1C1CNC(=O)c2nc(-c3cnn(C)c3)[nH]c2C1` (stereo not given), the Percent Effect in assay [1] is 1.33%; in assay [2], -58%.
The like results for `O=C(Cc1ccsc1)NCC1OCCc2cn(CC3CC3)nc21` (stereo not given) were, in that order, 1.47% and -11.5%.
Turning to `O=C(c1ccc(-n2ccnc2)nc1)N1CCCC(n2cccn2)C1` (stereo not given), the results for the Percent Effect in assay [1] and in assay [2] were -4.43% and 28.7%, respectively.
Turning to `CCC1=N[C@@]2(CC[C@@H]3CN(S(=O)(=O)CC(C)C)C[C@@H]32)C(=O)N1C`, the Percent Effect in assay [1] was 0.189%; in assay [2], -1.16%.
For the compound `CS(=O)(=O)N1CC[C@H]2[C@H](C[C@@H](Cn3cncn3)N2CC2CC2)C1`, the Percent Effect is 10.1% in assay [1] and -8.81% in assay [2].
Turning to `Cc1cnn(CC2CCCN2CC(=O)Nc2nc(C)cs2)c1` (stereo not given), the results for the Percent Effect in assay [1] and in assay [2] were 1.62% and -8.49%, respectively.
For the compound `CCn1ccnc1CN1CCN(CC(O)c2ccccc2)CC1` (stereo not given), the results for the Percent Effect in assay [1] and in assay [2] were -5.63% and -31%, respectively.

These data come from ChEMBL document CHEMBL3988442, “University of Dundee, Small-Polar-MMV Screening Library” (2021).
